This passage reports growth results from PubChem BioAssay (NCI).

Each structure is given as a SMILES string. Compounds without any hit were thinned out: in the full panel of roughly 83,000, 20% have a hit.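 Cell lines were cultured in 96-well plates, exposed to a single compound concentration, and assessed for percent growth 48 hours later.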 Unmarked numbers belong to inactive results. Activity calls are given as the source filed them. How the source made its calls: active means growth percent below 10; inactive means the rest.

Among the test systems are T-47D breast; BT-549 breast; MDA-MB-435 melanoma; SW-620 colon; MCF7 breast; HCT-116 colon; HCC-2998 colon; KM12 colon.
Holding throughout (assay): NCI-60 one-dose screen, 48 h (100 = growth as untreated, 0 = no growth, -100 = all killed)
Common to all, as to details: 10 µM unless noted

For the molecule `CC[C@H](CC[C@@H](C)[C@H]1CC[C@H]2[C@@H]3CC[C@@H]4CC(=O)/C(=C\c5ccncc5)C[C@]4(C)[C@H]3CC[C@]12C)C(C)C`, the growth in the assay on T-47D breast is 100%; with BT-549 breast, 95.2%; in the assay on MDA-MB-435 melanoma, 101%; with SW-620 colon it was 102%; with MCF7 breast it was 95.7%; in the assay on HCT-116 colon, 103%. Also, the growth is 104% in the assay with HCC-2998 colon and 102% in the assay on KM12 colon.

In the case of `C[Se]C(=O)CC1=C2C=C(F)C=CC2/C(=C\c2ccc(S(C)=O)cc2)C1C` (stereo not given), the growth in the assay on T-47D breast is 48.7%; with BT-549 breast it was -89.8% (active); in the assay on MDA-MB-435 melanoma it was -25.9% (active); in the assay with SW-620 colon, 4.55% (active); with MCF7 breast, 15.5%; in the assay with HCT-116 colon it was 7.49% (active). Moreover, the growth was 68.9% with HCC-2998 colon and 50.1% in the assay on KM12 colon.

As for `Cc1nc2ccccc2c(/C=C/c2ccc(C(F)(F)F)cc2)c1C(=O)/C=C/c1ccccc1`, the growth was -18.6% (active) in the assay on T-47D breast; -0.148% (active) with BT-549 breast; -39.2% (active) in the assay with MDA-MB-435 melanoma; -40.8% (active) in the assay on SW-620 colon; 4.74% (active) in the assay on MCF7 breast; -74.9% (active) in the assay on HCT-116 colon. Moreover, the figures for the growth with HCC-2998 colon and with KM12 colon were -74.7% (active) and 4.07% (active), respectively.

As to `COc1ccc(C2CC(c3ccc4c(c3)OCO4)=Nc3c(N)ncnc3N2)cc1` (stereo not given), the growth with T-47D breast is 84.9%; in the assay with BT-549 breast, 118%; in the assay with MDA-MB-435 melanoma it was 105%; in the assay on SW-620 colon, 95.9%; in the assay with MCF7 breast it was 90.6%; in the assay on HCT-116 colon, 98.5%. Also, the growth in the assay on HCC-2998 colon is 92.4%; in the assay with KM12 colon, 100%.

As for `COc1ccc(Cc2nnc(Nc3nc4ccccc4s3)s2)cc1`, the growth in the assay with T-47D breast was 113%; in the assay on BT-549 breast it was 99.6%; in the assay with MDA-MB-435 melanoma, 96.8%; in the assay on SW-620 colon, 97.8%; in the assay on MCF7 breast, 105%; in the assay on HCT-116 colon, 104%. Further, the figures for the growth in the assay on HCC-2998 colon and in the assay on KM12 colon were 103% and 102%, respectively.

For the molecule `Cc1c2cnccc2c(C)c2c1c1cc(C3OCCCO3)ccc1n2C`, the growth was -4.56% (active) with T-47D breast; -37% (active) in the assay with BT-549 breast; -28.1% (active) in the assay with MDA-MB-435 melanoma; 4.71% (active) in the assay with SW-620 colon; 0.909% (active) with MCF7 breast; 1.45% (active) with HCT-116 colon. The growth with HCC-2998 colon is -15.1% (active); in the assay with KM12 colon, 5.75% (active).

Regarding `COC(=O)/C(CCC=C(C)C)=C1\[C@@H](OC(C)=O)C[C@@]2(C)[C@H]1CC(=O)[C@H]1[C@@]3(C)CCC(N4CCCC4)[C@@H](C)[C@@H]3CC[C@@]12C` (stereo not given in full), the growth in the assay on T-47D breast is 94.9%; with BT-549 breast, 92.5%; in the assay with MDA-MB-435 melanoma it was 97.5%; with SW-620 colon, 103%; in the assay with MCF7 breast it was 74.6%; with HCT-116 colon, 84.9%. Besides, the growth with HCC-2998 colon is 114%; in the assay with KM12 colon, 105%.

For `COc1cc2nc(Nc3cccc(F)c3)nc(Nc3cc(C)[nH]n3)c2cc1OC`, the growth in the assay with T-47D breast is -45.8% [20 µM] (active); in the assay on BT-549 breast it was -83.8% [20 µM] (active); with MDA-MB-435 melanoma, -88.7% [20 µM] (active); in the assay on SW-620 colon it was -58.9% [20 µM] (active); in the assay with MCF7 breast, -66% [20 µM] (active); with HCT-116 colon, -68.2% [20 µM] (active). The growth was -88.3% [20 µM] (active) in the assay on HCC-2998 colon and -69.2% [20 µM] (active) in the assay with KM12 colon.

As for `Cn1cc(-c2ccc3cc(-c4ccc(CC(=O)Nc5cc(C(C)(C)C)on5)cc4)cnc3c2)cn1`, the growth is 34.5% in the assay with T-47D breast; 33% in the assay on BT-549 breast; 17.1% in the assay with MDA-MB-435 melanoma; 12.8% in the assay on SW-620 colon; 40.8% with MCF7 breast; 9.3% (active) in the assay on HCT-116 colon. For the same molecule, the growth in the assay on HCC-2998 colon is 57.8%; in the assay with KM12 colon it was 9.57% (active).

As for `C=C(CN1CC=CCC1)[C@@H]1CC[C@]2(CO)CC[C@]3(C)[C@H](CC[C@@H]4[C@@]5(C)CC[C@H](O)C(C)(C)[C@@H]5CC[C@]43C)[C@@H]12`, the growth in the assay with T-47D breast was 87.6%; in the assay on BT-549 breast, 105%; with MDA-MB-435 melanoma, 105%; with SW-620 colon, 106%; in the assay with MCF7 breast, 88.7%; with HCT-116 colon, 94.4%. Besides, the growth is 116% in the assay on HCC-2998 colon and 107% with KM12 colon.

On to `COc1cc(/C=C2\CN(S(=O)(=O)c3ccc(C)cc3)C/C(=C\c3cc(CN4CCCCC4)c(O)c(OC)c3)C2=O)cc(CN2CCCCC2)c1O`, for which the growth in the assay on T-47D breast is 33.8%; in the assay on BT-549 breast, -49% (active); in the assay on MDA-MB-435 melanoma, -82.6% (active); in the assay with SW-620 colon, -77.5% (active); with MCF7 breast it was -74.4% (active); in the assay with HCT-116 colon, -70.6% (active). The growth is -87.2% (active) with HCC-2998 colon and -85.2% (active) in the assay with KM12 colon.

For `Cc1ccc(-c2nc(C(Cl)Cl)nc3cc(C)nn23)cc1`, the growth in the assay with T-47D breast was 40.9%; in the assay with BT-549 breast, 55.5%; in the assay with MDA-MB-435 melanoma, 12%; with SW-620 colon, -28.5% (active); with MCF7 breast, 20.6%; in the assay on HCT-116 colon it was 6.95% (active). The growth with HCC-2998 colon was -69.3% (active); in the assay with KM12 colon, -9.44% (active).

In the case of `COc1cc2c3c(c1O)-c1ccccc1[C@@H]1OC(=O)N(CC2)[C@H]31`, the growth was 89.6% in the assay on T-47D breast; 111% in the assay with BT-549 breast; 107% with MDA-MB-435 melanoma; 105% with SW-620 colon; 90% in the assay on MCF7 breast; 99.3% in the assay on HCT-116 colon. Moreover, the growth in the assay with HCC-2998 colon was 96.8%; in the assay with KM12 colon, 108%.

Take `C=C1C(=O)O[C@H]2[C@H]1CC/C(CNC(=O)c1cc3ccccc3[nH]1)=C\CC[C@@]1(C)O[C@@H]21`: the growth in the assay on T-47D breast is -42.2% (active); in the assay with BT-549 breast, -79.8% (active); with MDA-MB-435 melanoma, -37.2% (active); in the assay with SW-620 colon, -57.4% (active); in the assay on MCF7 breast, -56.7% (active); with HCT-116 colon, -84% (active). The growth with HCC-2998 colon is -75.5% (active); with KM12 colon, -38.4% (active).

Turning to `Cn1cc(-c2nc(-c3c[nH]c4ccncc34)cs2)c2cc(Br)ccc21`, the growth with T-47D breast is -54.1% (active); with BT-549 breast it was 84.2%; in the assay on MDA-MB-435 melanoma, -81.4% (active); in the assay on SW-620 colon, -71.8% (active); in the assay on MCF7 breast, -72.4% (active); in the assay on HCT-116 colon, -89.7% (active). For the same molecule, the growth in the assay on HCC-2998 colon was -68.9% (active); in the assay with KM12 colon, -83.8% (active).
